# Reference: the supplement of paper PMC8253809
# Several values for one entry are separate records, joined by “and”; a condition that tells them apart may be missing. Identical values can stand only once.
# How the values were obtained:
# Test in all cases: growth inhibition (% activity, log2 RLU normalised to DMSO / staurosporine); higher = more growth inhibition
# Conditions in all cases: 33 µM
# [1] = tested on: DIPGX29 (H3.3 K27M diffuse intrinsic pontine glioma line)
# Summary of the method: (§1)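 pHGG cell lines and H9-derived neural stem cells were grown on Geltrex-coated 384-well plates. Approved drugs were added by pin tool at a single final concentration of about 33 μM, in triplicate, for 7 days at 37 °C, 5% CO2. CellTiter-Glo luminescence was log2-transformed and normalised per plate to % activity between solvent and positive control wells. The growth-inhibition value is the median over replicates.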
# [2] = tested on: DIPGX37 (H3.3 K27M diffuse intrinsic pontine glioma line)
# Summary of the method: as §1
# [3] = tested on: DIPGX7 (H3.3 K27M diffuse intrinsic pontine glioma line)
# Summary of the method: as §1
# [4] = tested on: DIPGX9 (diffuse intrinsic pontine glioma line)
# Summary of the method: as §1
# [5] = tested on: HGGX39 (paediatric high-grade glioma line)
# Summary of the method: as §1
# [6] = tested on: HGGX6 (H3.3 G34R paediatric high-grade glioma line)
# Summary of the method: as §1
# [7] = tested on: HNSC
# Summary of the method: as §1
# [8] = tested on: SUDIPGIV (diffuse intrinsic pontine glioma line)
# Summary of the method: as §1
# [9] = tested on: SUDIPGVI (diffuse intrinsic pontine glioma line)
# Summary of the method: as §1
# [10] = tested on: SUDIPGXIII (diffuse intrinsic pontine glioma line)
# Summary of the method: as §1
SMILES,growth inhibition [1],growth inhibition [2],growth inhibition [3],growth inhibition [4],growth inhibition [5],growth inhibition [6],growth inhibition [7],growth inhibition [8],growth inhibition [9],growth inhibition [10]
CCC(C)(C)c1ccc(CC(C)CN2C[C@@H](C)O[C@@H](C)C2)cc1 (stereo not given in full),9.06%,6.3%,36.9%,0.0137%,15.3%,11.1%,8.57%,11.7%,-11.5%,-7.54%
COc1cc(OC)c(C(=O)CCCN2CCCC2)c(OC)c1,-0.72%,1.82%,0.0577%,0.123%,1.04%,-0.405%,-0.558%,-0.0523%,0.936%,2.53%
N[C@H](Cc1ccccc1)C(=O)O,1.07%,4.02%,1.99%,1.11%,3.77%,0.895%,14.5%,3.32%,2.63%,2.11%
Nc1nccs1,-0.162%,1.62%,-0.134%,1.18%,-0.0642%,-1.25%,5.02%,0.246%,1.08%,0.0518%
Cc1noc(NS(=O)(=O)c2ccc(N)cc2)c1C,-0.149%,-0.401%,-0.198%,-0.0916%,2.16%,-1.61%,29.4%,-0.587%,-0.478%,-3.55%
CCCc1ncc(C[n+]2ccccc2C)c(N)n1,-4.8%,-1.21%,-0.627%,-2.23%,-2.8%,-3.52%,7.92%,-2.86%,-5.24%,0.241%
CCN(CC)C(=O)/C(C#N)=C/c1cc(O)c(O)c([N+](=O)[O-])c1,-0.0111%,1.83%,-1.51%,0.533%,0.054%,-0.625%,-2.42%,-1.01%,-0.299%,1.29%
Cc1ccc(Nc2nccc(N(C)c3ccc4c(C)n(C)nc4c3)n2)cc1S(N)(=O)=O,3.74% and 7.46%,4.99% and 1.63%,5% and 10.4%,3.67% and 7.92%,6.65% and 10.2%,5.31% and 11.1%,4.18% and 9.11%,4.44% and 6.85%,5.08% and 5.8%,3.27% and 1.33%
CCCOc1ccc(C(=O)OCCN(CC)CC)cc1N,-3.81%,-2.51%,0.125%,-2.19%,6.15%,3.2%,4.12%,-0.212%,-1.94%,0.093%
CC(=O)NS(=O)(=O)c1ccc(NC(=O)c2ccccc2C(=O)O)cc1,-1.87%,-0.137%,-3.14%,-1.16%,-2.19%,-0.75%,-2.78%,-2.4%,-1.59%,-0.151%
c1cc(CN2CCCNCCNCCCNCC2)ccc1CN1CCCNCCNCCCNCC1,1.86%,3.43%,1.65%,2.55%,4.18%,5.37%,11.8%,12.5%,5.04%,3.18%
CCCCNc1cc(C(=O)O)cc(S(N)(=O)=O)c1Oc1ccccc1,-3.49%,-2.83%,-0.851%,-2.74%,-2.98%,-3.62%,-3.52%,-5.34%,-8.55%,-2.43%
CO/N=C(\C(=O)N[C@@H]1C(=O)N2C(C(=O)O)=C(Cn3ccc(=N)n3CCO)CS[C@H]12)c1csc(N)n1,-0.673%,1.46%,0.0521%,0.497%,-0.232%,0.395%,-1.19%,-0.702%,0.0229%,1.31%
CCN(CC)CCNC(=O)c1c(C)[nH]c(/C=C2\C(=O)Nc3ccc(F)cc32)c1C,25.8%,6.19%,11.1%,7.94%,7.9%,20.3%,71.3%,-3.41%,3.36%,-4.08%
CC(C)c1nc(CN(C)C(=O)N[C@@H](CCN2CCOCC2)C(=O)N[C@H](CC[C@H](Cc2ccccc2)NC(=O)OCc2cncs2)Cc2ccccc2)cs1,3.78%,0.997%,0.492%,2.24%,2.07%,1.63%,1.95%,-0.101%,3.61%,-0.613%
CCCCc1oc2ccc(NS(C)(=O)=O)cc2c1C(=O)c1ccc(OCCCN(CCCC)CCCC)cc1,58.9%,57.4%,57%,57.4%,56.2%,60.2%,55.5%,57.7%,59.4%,24.1%
CC(C)(O/N=C(\C(=O)N[C@@H]1C(=O)N2C(C(=O)[O-])=C(C[n+]3ccccc3)CS[C@H]12)c1csc(N)n1)C(=O)O,-0.082%,3.29%,2.31%,0.416%,1.23%,-0.0518%,1.13%,-0.671%,2.58%,0.376%
CCN[C@@H]1C[C@H](N)[C@@H](O[C@H]2OC(CN)=CC[C@H]2N)[C@H](O)[C@H]1O[C@H]1OC[C@](C)(O)[C@H](NC)[C@H]1O,0.443%,3.8%,2.72%,2.1%,2.39%,-0.182%,8.55%,3.28%,2.97%,2.03%
CN1CCN(CCCN2c3ccccc3Sc3ccc(Cl)cc32)CC1,4.66%,1.44%,9.7%,-0.83%,3.02%,1.39%,13.3%,-0.567%,-3.14%,-0.277%
OC1(c2ccc(Cl)c(C(F)(F)F)c2)CCN(CCCC(c2ccc(F)cc2)c2ccc(F)cc2)CC1,22.5%,-5.49%,5.28%,-1.11%,4.1%,4.08%,71.6%,4.36%,-7.48%,51.7%
Cc1c(Cl)cccc1Nc1ccccc1C(=O)O,1.71%,2.72%,2.88%,2.29%,4.47%,2.44%,4.89%,-2.4%,2.85%,0.296%
CN(C)C(=N)NC(=N)N,-1.21%,-7.32%,-1.41%,-1.73%,-3.04%,-0.131%,-0.258%,-2.86%,-9.44%,-1.47%

SMILES,growth inhibition [1],growth inhibition [2],growth inhibition [3],growth inhibition [4],growth inhibition [5],growth inhibition [6],growth inhibition [7],growth inhibition [8],growth inhibition [9],growth inhibition [10]
CO[C@@H]1[C@@H](OC(N)=O)[C@@H](O)[C@H](Oc2ccc3c(O)c(NC(=O)c4ccc(O)c(CC=C(C)C)c4)c(=O)oc3c2C)OC1(C)C,-0.0643%,3.02%,1.66%,0.55%,3.59%,-2.58%,12.1%,4.51%,2%,-0.64%
COc1c2ccoc2cc2oc(=O)ccc12,0.175%,-0.379%,0.232%,1.51%,1.71%,2.12%,-1.02%,0.44%,0.394%,-0.028%
Nc1c2ccccc2nc2ccccc12,17.5%,1.87%,5.31%,20.4%,12.2%,14.7%,58.1%,14.3%,5.87%,0.896%
CCCCc1nc(Cl)c(CO)n1Cc1ccc(-c2ccccc2-c2nnn[nH]2)cc1,1.53%,-1.24%,-0.599%,0.985%,0.264%,1.5%,2.21%,0.0281%,1.16%,0.404%
CCN1CCN(C(=O)NC(C(=O)NC2C(=O)N3C(C(=O)O)=C(CSc4nnnn4C)CSC23)c2ccc(O)cc2)C(=O)C1=O (stereo not given),-4.55%,0.256%,-3.04%,-2.18%,0.547%,-2.32%,-1.87%,-3.07%,-2.25%,-0.109%
CC(=O)[C@H]1CC[C@H]2[C@@H]3CCC4=CC(=O)CC[C@]4(C)[C@H]3CC[C@]12C,1.09%,3.02%,4.3%,2%,4.64%,5.84%,2.02%,-1.26%,1.04%,1.18%
CC[C@H](C)[C@H](N)C1=N[C@H](C(=O)N[C@@H](CC(C)C)C(=O)N[C@H](CCC(=O)O)C(=O)N[C@H](C(=O)N[C@H]2CCCCNC(=O)[C@H](CC(N)=O)NC(=O)[C@@H](CC(=O)O)NC(=O)[C@H](Cc3cnc[nH]3)NC(=O)[C@@H](Cc3ccccc3)NC(=O)[C@H]([C@@H](C)CC)NC(=O)[C@@H](CCCN)NC2=O)[C@@H](C)CC)CS1,0.716%,-3.59%,2.09%,-0.221%,2.77%,-1.08%,1.3%,0.589%,-1.54%,-1.26%
CCc1cc(C(N)=S)ccn1,-2.89%,-1.22%,-0.907%,-2.73%,-1.46%,-1.03%,-5.37%,-0.99%,-3.57%,-0.39%
O=C(NCCN1CCOCC1)c1ccc(Cl)cc1,0.0777%,-0.588%,-0.129%,-0.472%,-0.0669%,-0.698%,-1.63%,-0.786%,-1.17%,0.934%
CCn1cc(C(=O)O)c(=O)c2cc(F)c(N3CCN(C)CC3)cc21,0.946%,0.351%,1.65%,1.44%,2.84%,0.565%,3.22%,1.47%,1.27%,1.57%
CC(=O)OCC(=O)[C@@]1(O)[C@H](C)C[C@H]2[C@@H]3CCC4=CC(=O)C=C[C@]4(C)[C@@]3(F)[C@@H](O)C[C@@]21C,6.47%,3.67%,1.89%,6.29%,6.91%,5.01%,2.34%,5.88%,3.94%,1.28%
Nc1cccc2c1CN(C1CCC(=O)NC1=O)C2=O (stereo not given),0.182%,0.237%,4.3%,2.15%,4.65%,4.94%,4.5%,1.6%,2.41%,-0.527%
CCCN(CCC)S(=O)(=O)c1ccc(C(=O)O)cc1,-1.26%,2.49%,0.672%,0.0871%,1.02%,-3.52%,8.98%,1.56%,-6.21%,0.262%
CC(C)(CO)[C@@H](O)C(=O)NCCC(=O)O,-2.53%,-0.522%,-0.818%,-0.68%,-0.909%,-0.397%,-0.802%,-0.366%,-3.69%,1.65%
CNC1CCCN(c2c(F)cc3c(=O)c(C(=O)O)cn(C4CC4)c3c2OC)C1 (stereo not given),-0.899%,0.515%,-0.411%,1.06%,0.742%,1.27%,-1.65%,-0.11%,-0.677%,0.279%
O=c1[nH]c(=O)n([C@H]2C[C@H](O)[C@@H](CO)O2)cc1I,0.0722%,-1.6%,-3.14%,-0.0918%,-2.1%,-0.2%,17.9%,-1.37%,-0.112%,0.635%
Cn1cnc([N+](=O)[O-])c1Sc1ncnc2[nH]cnc12,15.9%,9.81%,21.6%,13.8%,18.2%,18.5%,55.8%,32.2%,8.24%,17.1%
CNC(=O)c1ccc(N2C(=S)N(c3ccc(C#N)c(C(F)(F)F)c3)C(=O)C2(C)C)cc1F,0.905%,-0.457%,1.36%,1.43%,6.4%,1.33%,4.97%,1.84%,-1.51%,1.86%
Clc1ccc(C(Cn2ccnc2)OCc2ccsc2Cl)c(Cl)c1 (stereo not given),4.62%,-2.6%,2.82%,4.52%,8.15%,7.53%,4.99%,13.7%,2.98%,5.65%
CCCSc1ccc2[nH]c(NC(=O)OC)nc2c1,7.72%,7.1%,6.94%,11.9%,15.5%,7.25%,61.3%,19%,-3.32%,4.87%
Cc1ccc(-c2cc(C(F)(F)F)nn2-c2ccc(S(N)(=O)=O)cc2)cc1,0.436%,-3.87%,-0.904%,0.265%,-0.617%,-1.39%,0.519%,-5.64%,1.64%,0.102%
